Experimental data taken from PubChem BioAssay (Tox21).
Where “and” joins values, the source holds several entries; their conditions need not be identical. Equal entries are not always repeated. Inconclusive results are not listed. Some compounds were tested as several samples or in several runs, with calls that do not always agree. Calls of active or inactive are those of the source. The call rests on the fitted dose curve; in most records, active means well fitted inhibition curve with a large enough effect in the repeat runs; inconclusive means weak or mixed curves; inactive means no such curve, though single readings can be large or run the other way.

Experiments:
[1] = target: Cytochrome P450 2D6 (Homo sapiens) (UniProt P10635); experiment: Cytochrome P450 Family 2 Subfamily D Member 6 (CYP2D6) small molecule antagonists: luciferase reporter qHTS assay (AID 1671196); details: P450-Glo CYP2D6 enzyme assay, luciferin luminescence, 1 h; series mostly up to 115 µM; further: nearly all actives have a fitted effect of over 50% in size; further: potency means the concentration at half of the fitted maximal effect
Outline: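 Inhibition of CYP2D6 was gauged by loss of luminescence, since light produced tracks the luciferin generated from a proluciferin substrate. A 10 min room-temperature preincubation preceded 1 h NADPH-supported turnover.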

[2] = target: Cytochrome P450 2C19 (Homo sapiens) (UniProt P33261); experiment: Cytochrome P450 Family 2 Subfamily C Member 19 (CYP2C19) small molecule antagonists: luciferase reporter qHTS assay (AID 1671197); details: P450-Glo CYP2C19 enzyme, luciferin luminescence, 1 h; series mostly up to 115 µM; further: nearly all actives have a fitted effect of over 65% in size; further: potency means the concentration at half of the fitted maximal effect
Outline: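 CYP2C19 P450-Glo, 1536-well qHTS. Cpd + enzyme/proluciferin substrate 10 min RT; + NADPH regen, 37C 1 h; stop with luciferin detection reagent, 20 min RT, luminescence (RLU). Pos ctrl ketoconazole.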

[3] = target: Cytochrome P450 1A2 (Homo sapiens) (UniProt P05177); experiment: Cytochrome P450 Family 1 Subfamily A Member 2 (CYP1A2) small molecule antagonists: luciferase reporter qHTS assay (AID 1671199); details: P450-Glo CYP1A2 enzyme, luciferin luminescence, 1 h; series mostly up to 115 µM; further: nearly all actives have a fitted effect of over 50% in size; further: potency means the concentration at half of the fitted maximal effect
Outline: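 Signal from luciferin formed by CYP1A2 from a proluciferin substrate is read as luminescence, expressed in relative luminescence units. Compounds sit with enzyme 10 min, NADPH-driven reaction runs 1 h, all at room temperature.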

[4] = target: Cytochrome P450 3A4 (Homo sapiens) (UniProt P08684); experiment: Cytochrome P450 Family 3 Subfamily A Member 4 (CYP3A4) small molecule antagonists: luciferase reporter qHTS assay (AID 1671201); details: P450-Glo CYP3A4 enzyme, luciferin luminescence, 1 h; series mostly up to 115 µM; further: nearly all actives have a fitted effect of over 50% in size
Outline: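 Room-temperature assay throughout: 10 min compound–enzyme/substrate preincubation, 1 h reaction after NADPH regeneration solution, 20 min detection. Luciferin formed from proluciferin substrate is quantified by luminescence.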

[5] = target: Cytochrome P450 2C9 (Homo sapiens) (UniProt P11712); experiment: Cytochrome P450 Family 2 Subfamily C Member 9 (CYP2C9) small molecule antagonists: luciferase reporter qHTS assay (AID 1671198); details: P450-Glo CYP2C9 enzyme assay, luciferin luminescence; series mostly up to 115 µM; further: nearly all actives have a fitted effect of over 50% in size; further: potency means the concentration at half of the fitted maximal effect
Outline: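 CYP2C9 activity was measured with a P450-Glo proluciferin substrate. Enzyme–substrate mix was held with compound for 10 min at room temperature, then NADPH regeneration solution was added for 1 h at 37C. Luciferin product was read as luminescence.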

Chain of Cytochrome P450 2D6 (Homo sapiens) (P10635 whole entry, looked up): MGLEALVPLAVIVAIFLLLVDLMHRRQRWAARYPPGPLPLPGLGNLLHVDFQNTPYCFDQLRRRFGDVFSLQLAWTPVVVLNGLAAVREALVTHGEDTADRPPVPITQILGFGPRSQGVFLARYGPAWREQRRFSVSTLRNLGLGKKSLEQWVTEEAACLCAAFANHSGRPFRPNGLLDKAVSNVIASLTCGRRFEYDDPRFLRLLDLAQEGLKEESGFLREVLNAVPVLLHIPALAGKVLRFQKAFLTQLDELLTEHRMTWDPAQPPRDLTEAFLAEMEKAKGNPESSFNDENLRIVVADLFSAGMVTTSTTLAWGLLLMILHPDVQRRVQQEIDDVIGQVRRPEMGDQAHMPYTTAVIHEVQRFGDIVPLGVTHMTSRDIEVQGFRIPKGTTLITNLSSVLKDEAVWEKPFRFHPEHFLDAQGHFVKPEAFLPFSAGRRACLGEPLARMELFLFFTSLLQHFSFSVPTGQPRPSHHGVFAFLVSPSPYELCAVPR
Chain of Cytochrome P450 3A4 (Homo sapiens) (P08684 whole entry, looked up): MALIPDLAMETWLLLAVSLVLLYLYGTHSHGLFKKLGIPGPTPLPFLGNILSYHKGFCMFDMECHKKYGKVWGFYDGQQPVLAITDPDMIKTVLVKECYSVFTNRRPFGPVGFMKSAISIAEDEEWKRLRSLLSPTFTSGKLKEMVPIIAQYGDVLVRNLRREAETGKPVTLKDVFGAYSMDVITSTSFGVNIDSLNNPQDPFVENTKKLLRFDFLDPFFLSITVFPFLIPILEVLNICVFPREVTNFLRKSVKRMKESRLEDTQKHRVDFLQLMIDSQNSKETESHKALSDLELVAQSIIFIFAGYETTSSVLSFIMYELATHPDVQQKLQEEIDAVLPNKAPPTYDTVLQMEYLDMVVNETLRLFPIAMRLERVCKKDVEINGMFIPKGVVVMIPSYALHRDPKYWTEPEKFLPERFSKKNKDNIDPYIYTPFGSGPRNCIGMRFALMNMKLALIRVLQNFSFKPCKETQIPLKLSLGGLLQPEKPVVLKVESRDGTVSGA
Chain of Cytochrome P450 2C19 (Homo sapiens) (P33261 whole entry, looked up): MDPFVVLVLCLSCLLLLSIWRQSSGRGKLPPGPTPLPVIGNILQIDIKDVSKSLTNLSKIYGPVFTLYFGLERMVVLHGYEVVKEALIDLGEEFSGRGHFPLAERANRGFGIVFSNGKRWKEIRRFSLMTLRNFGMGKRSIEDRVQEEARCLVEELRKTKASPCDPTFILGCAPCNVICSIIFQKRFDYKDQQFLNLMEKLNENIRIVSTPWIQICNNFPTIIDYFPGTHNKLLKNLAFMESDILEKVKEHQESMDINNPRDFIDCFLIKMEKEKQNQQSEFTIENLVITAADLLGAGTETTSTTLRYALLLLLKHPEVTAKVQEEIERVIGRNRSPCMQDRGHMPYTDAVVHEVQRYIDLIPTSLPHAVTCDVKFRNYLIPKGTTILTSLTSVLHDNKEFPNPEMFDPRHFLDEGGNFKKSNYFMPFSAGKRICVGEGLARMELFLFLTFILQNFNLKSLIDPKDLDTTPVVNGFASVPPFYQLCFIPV
Chain of Cytochrome P450 1A2 (Homo sapiens) (P05177 whole entry, looked up): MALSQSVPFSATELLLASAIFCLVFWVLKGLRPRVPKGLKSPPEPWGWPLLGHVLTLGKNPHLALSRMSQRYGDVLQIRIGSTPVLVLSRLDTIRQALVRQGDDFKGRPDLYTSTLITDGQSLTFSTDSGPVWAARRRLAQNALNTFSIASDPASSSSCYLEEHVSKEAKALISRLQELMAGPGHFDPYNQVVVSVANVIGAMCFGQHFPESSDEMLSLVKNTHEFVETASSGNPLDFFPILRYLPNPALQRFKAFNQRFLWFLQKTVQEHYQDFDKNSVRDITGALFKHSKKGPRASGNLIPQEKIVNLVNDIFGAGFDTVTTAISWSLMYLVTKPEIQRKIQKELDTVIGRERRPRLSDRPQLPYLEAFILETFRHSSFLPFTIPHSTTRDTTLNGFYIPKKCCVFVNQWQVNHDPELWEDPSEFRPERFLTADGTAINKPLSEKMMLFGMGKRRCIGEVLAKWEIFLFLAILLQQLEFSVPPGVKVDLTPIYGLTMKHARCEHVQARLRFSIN
Chain of Cytochrome P450 2C9 (Homo sapiens) (P11712 whole entry, looked up): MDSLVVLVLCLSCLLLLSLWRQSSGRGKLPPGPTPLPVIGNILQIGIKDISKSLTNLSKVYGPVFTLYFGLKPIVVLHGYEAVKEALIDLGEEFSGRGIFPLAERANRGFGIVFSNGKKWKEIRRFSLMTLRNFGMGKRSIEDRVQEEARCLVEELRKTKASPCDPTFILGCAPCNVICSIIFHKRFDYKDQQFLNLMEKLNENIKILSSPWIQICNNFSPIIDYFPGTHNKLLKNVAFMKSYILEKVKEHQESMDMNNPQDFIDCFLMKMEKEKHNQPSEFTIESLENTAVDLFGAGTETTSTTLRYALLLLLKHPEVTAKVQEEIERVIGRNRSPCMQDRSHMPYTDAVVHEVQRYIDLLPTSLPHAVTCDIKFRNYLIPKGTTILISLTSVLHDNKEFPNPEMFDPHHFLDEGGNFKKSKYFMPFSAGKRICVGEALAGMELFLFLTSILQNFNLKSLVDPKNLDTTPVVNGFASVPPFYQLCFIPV

Compound	Potency [1]	Potency [2]	Potency [3]	Potency [4]	Potency [5]
CC1(C)S[C@@H]2[C@H](NC(=O)[C@H](N)c3ccccc3)C(=O)N2[C@H]1C(=O)O	44.5 µM (active) and inactive	inactive	inactive	inactive	
Nc1c2c(nc3ccccc13)CCCC2	3.56 µM (active) and 11.2 µM (active) and 11 µM (active)	39.9 µM (active) and inactive	5.03 µM (active) and 7.1 µM (active) and 7.23 µM (active)	inactive	inactive
CCCCCCCCCCCC[N+](C)(C)Cc1ccccc1	984 nM (active) and 866 nM (active) and 219 nM (active)	78.1 µM (active) and 34.5 µM (active) and 17.4 µM (active)	34.9 µM (active) and 38.7 µM (active) and 36.3 µM (active)	inactive	77.2 µM (active)
